# Source: PubChem BioAssay AID589 (National Center for Advancing Translational Sciences (NCATS), 2007)
# Where “and” joins values, the source holds several entries; their conditions need not be identical. Equal entries are not always repeated. Hit rate of the full screen: of about 59,000 compounds, about 6,200 (11%) were called active. Not shown: some 9% with an inconclusive outcome. No stated cut-off is given here; in the data, active means max dye-equivalent concentration above about 10 nM; inconclusive means mostly about 1.1 nM to 9.6 nM; inactive means weaker than that. Shown is part of a subset that was picked to be rich in actives. Some structures have more than one record in an assay (separate samples or runs), and their calls can disagree.
# Test: qHTS Assay for Spectroscopic Profiling in 4-MU Spectral Region
# Settings: compound autofluorescence, 340/450 nm, 4-MU equivalents; active compounds read high
# Outline: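 Compounds in 100 mM Tris, pH 8.0, incubated 15 min at room temperature, then fluorescence read at 340 nm excitation/450 nm emission. Signal converted to 4-MU dye-equivalent concentration using an on-plate six-point 4-MU standard curve.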
SMILES,max dye-equivalent concentration,outcome
CCOC(=O)N1CCC(NC(=O)Cc2cn(C)c3ccccc23)CC1,inactive,
CCOC(=O)c1c(NC(=O)CCC(=O)NCc2ccco2)sc2c1CCCC2,inactive,
CCC12CN3CC(CC)(CN(C1)C31C(=O)N(C)c3ccc(C)cc31)C2=O (stereo unspecified),inactive,
C[N+]1(CCN=C=NC2CCCCC2)CCOCC1,inactive,
C=CCNc1nnc(SCC(=O)N2CCCCC2)c2ccccc12,1.6e-08 M (active),
O=C(Nc1nn(Cc2ccccc2F)cc1Br)c1cccs1,inactive,
O=C(CCc1ccccc1)Nc1ccc(NC(=O)C2CC2)nc1,inactive,
COc1ccc(CNc2ncncc2-c2ccccc2C)c(OC)c1,inactive,
CCCOc1ccccc1C(=O)NCCCC(=O)O,inactive,
CC(C)(C)n1nnnc1C(c1ccc2ncccc2c1)N1CCSCC1 (stereo unspecified),inactive,
CN1C(=O)c2ccc(NC(=O)c3c(F)c(F)c(F)c(F)c3F)cc2C1=O,9.8e-08 M (active),
CCn1c(CSc2nncn2-c2ccc(OC)cc2)nc2cc(S(=O)(=O)N(C)C)ccc21,inactive,
COc1ccc(-c2noc(CN(C)S(=O)(=O)c3ccc(C)cc3)n2)cc1,inactive,
Cc1ccc(C(=O)CS(C)(=O)=O)cc1,2e-08 M (active),
O=C(O)[C@H](CCc1ccccn1)c1ccccc1,inactive,
c1ccc(CCN2CCN=C2Cc2ccccc2)cc1,inactive,
O=C1CC(Cc2ccccc2)C(=O)N1c1ccc(Cl)cn1 (stereo unspecified),inactive,
CN(C(=O)c1ccccn1)c1nnc(-c2ccccn2)s1,inactive,
CCN(Cc1ccncc1)C(=O)[C@@H](CO)c1ccccc1,inactive,
Cc1cccc(CNc2cc(-c3ccccc3Cl)ncn2)c1,inactive,
COc1ccc(OC)c(S(=O)(=O)Nc2ccccc2F)c1,6.6e-08 M (active),
CCC(=O)Nc1ccc(C(=O)CSc2nnc(CNc3ccc(Cl)cc3)o2)cc1OC,inactive,

SMILES,max dye-equivalent concentration,outcome
COC(=O)Cn1cc(C(=O)c2cccs2)c2ccccc21,inactive,
COc1cc(C(=O)Nc2oc(-c3ccccc3)c(-c3ccccc3)c2C#N)cc(OC)c1OC,1.1e-08 M (active),
CCOC(=O)CCc1c(C)c(C#N)c2[nH]c3ccccc3n2c1=O,5.3e-06 M (active),
CC(=O)OC(C(=O)NC1CCCCC1)c1ccccc1 (stereo unspecified),inactive,
CCCn1c(=O)c2[nH]c(-c3ccc(OCC(=O)NCCN)cc3)nc2n(CCC)c1=O,inactive,
Cc1c(C)c2cc3c4c(oc3c(C)c2oc1=O)CCCC4,3e-08 M (active),
COc1c(F)c(F)c(-c2csc(N)n2)c(F)c1F,1.5e-08 M (active),
CCOC(=O)c1sc(=S)n2c1[nH]c(=O)c1ccc(C(=O)OC)cc12,inactive,
O=C(NCc1ccco1)c1cc(-c2cccnc2)nc2ccc(Cl)cc12,inactive,
Cc1ccccc1NC(=O)CNc1ccccc1N1CCCCC1,inactive,
NC(=O)C1CCN(C2OC(=O)c3ccccc32)CC1 (stereo unspecified),inactive,
CCCCn1c(CN2CCN(CCO)CC2)nc2ccccc21,inactive,
c1ccc(-c2cn3cccnc3n2)cc1,5.1e-06 M (active),
Cc1cccc(CNc2ccnc(-c3cccnc3)n2)c1,inactive,
Cc1nonc1OCCn1nnnc1N,inactive,
O=c1oc2cc(O)ccc2cc1-c1ccc(F)cc1,9.5e-08 M (active),
COc1c(C)c2c(c(O)c1C/C=C(\C)CCC(=O)O)C(=O)OC2,7e-08 M (active) and 1.5e-08 M (active),
c1ccc(-c2cc(-c3nnc4sc(-c5ccccn5)nn34)[nH]n2)cc1,inactive,
CNCC[C@H](Oc1ccc(C(F)(F)F)cc1)c1ccccc1,1.3e-08 M (active),inactive
Cc1c(C(=O)NCCN2CCOCC2)sc2nc(-c3ccc(F)cc3)cn12,inactive,
CC1CCc2sc3nc(N4CCN(CCO)CC4)n4ncnc4c3c2C1 (stereo unspecified),inactive,
COc1ccc(S(=O)(=O)N2CCCCC2)cc1Br,inactive,

SMILES,max dye-equivalent concentration,outcome
CCOC(=O)N1CCN(CC(=O)c2ccc3c(c2)CCN3)CC1,1.2e-08 M (active),
Cc1ccc(-c2nnn(CC(=O)N(CCO)C(C(=O)NC(C)(C)C)c3ccncc3)n2)cc1 (stereo unspecified),inactive,
O=C(CSc1nnc(-c2ccccn2)n1-c1ccccc1)Nc1ccc2c(c1)OCO2,inactive,
CCCC(=O)Nc1c(O)c2ccccc2[nH]c1=O,inactive,
CN1C(=O)c2ccc(NC(=O)C3CCCCC3)cc2C1=O,2.3e-07 M (active),
Cc1nn(C)c(C)c1S(=O)(=O)N1CCc2ccccc21,inactive,
O=C1c2cccnc2C(Nc2ccc(S(=O)(=O)N3CCCCCC3)cc2)N1Cc1ccccc1 (stereo unspecified),inactive,
CCC(=O)Nc1sc(C(=O)N2CCCCC2)c(C)c1C#N,inactive,
COCCCN1C(=O)C(=O)/C(=C(/O)c2ccc3c(c2)CC(C)O3)C1c1cccnc1 (stereo unspecified),inactive,
COC(=O)c1sc(=S)n(-c2ccccc2)c1N,inactive,
Cc1ccc(S(=O)(=O)NCCN2CCOCC2)cc1C,inactive,
CCOc1cc(-c2noc(CCC(=O)N3CCOCC3)n2)ccc1OC,inactive,
CCC1=C(C(=O)OC)C(c2cc(OC)ccc2OC)C(C#N)=C(N)O1 (stereo unspecified),inactive,
Cc1nc2ccccc2c(=O)n1CCCn1ccnc1,inactive,
COC(=O)[C@H](Cc1ccccc1)NC(=O)N1CC(C)OC(C)C1 (stereo partly specified),inactive,
COc1ccc(O)c(C(=O)c2cnc3onc(C(C)C)c3c2)c1,inactive,
COc1ccc(-n2nnnc2SCC(=O)c2ccc(OC)c(OC)c2)cc1,inactive,
CC1CCCC(NC(=O)CSc2nccn2C)C1C (stereo unspecified),inactive,
O=C(Nc1ccccc1-c1nnn(CC(=O)N2CCN(c3ccccc3)CC2)n1)c1cccs1,inactive,
CCOC(=O)c1c(C)[nH]c(C(=O)NCc2ccccc2OC)c1C,inactive,
O=C(c1cccc(F)c1)N1CCC2(CCCN(Cc3ccncc3)C2)CC1,inactive,
COc1cc(C2C(C#N)=C(C)NC3=C2C(=O)CC(C)(C)C3)ccc1O (stereo unspecified),1.3e-08 M (active),

SMILES,max dye-equivalent concentration,outcome
CC(=O)N1CCC2(CC1)CCN(c1ccncc1)CC2,inactive,
CCN(CC(=O)NCc1cccs1)c1nnnn1-c1ccccc1,inactive,
C=CCn1c(=O)c2ccccc2n2c(SCC(=O)N3CCCc4ccccc43)nnc12,inactive,
Cn1c(=O)cc(OCCCC(=O)N2CCN(c3ccccn3)CC2)c2ccccc21,inactive,
O=C(CC1N=C2c3ccccc3N=C(SCc3ccccc3Cl)N2C1=O)NCc1ccco1 (stereo unspecified),1.8e-08 M (active),
COC(=O)CNS(=O)(=O)c1ccc(Cc2ccc(S(=O)(=O)NCC(=O)OC)cc2)cc1,inactive,
COc1ccc2nc(NC(=O)c3ccc(Br)s3)sc2c1,4.6e-07 M (active),
C=CCn1c2ccccc2c2nnc(SC(CC)C(=O)Nc3nc(C)c(C(=O)OCC)s3)nc21 (stereo unspecified),4.6e-08 M (active),
Nc1ccc(SCCN2C(=O)c3ccccc3C2=O)cc1,inactive,
CC(=O)Nc1ccc(S(=O)(=O)NCCc2ccccc2)cc1,inactive,
Cc1cccc(OCc2nnc(SCn3nnc4ccccc4c3=O)o2)c1,inactive,
CCOC(=O)N1CCN(C(=O)c2ccc(S(=O)(=O)c3ccc(C)cc3)c(NC(C)=O)c2)CC1,inactive,
N#CC1=C(N)C(C#N)(C#N)[C@H](c2ccsc2)[C@H]2COCC=C12,1.3e-08 M (active),
O=C(c1ccco1)N1CCC2(CC1)CN(c1ncccn1)C2,inactive,
COc1cc(C2C(C(=O)c3ccc(C)o3)=C(O)C(=O)N2Cc2cccnc2)ccc1O (stereo unspecified),inactive,
Cc1ccccc1C(OCC(O)CN1CCCCC1CCO)c1ccccc1 (stereo unspecified),inactive,
CCOc1ccc(NC(=O)N2CCN(CC)CC2)cc1,inactive,
c1cnn(-c2cc(N3CCOCC3)ncn2)c1,inactive,
CCc1ccc(-c2nnn(Cc3nc4ccccc4s3)n2)cc1,inactive,
CC(C)NC[C@H](O)c1ccc2ccccc2c1,inactive,
O=C(NC1CCCCC1)n1c(=O)oc2cc(S(=O)(=O)N3CCCCC3)ccc21,inactive,
O=C(c1ccccc1-c1ccccc1)N1CCOCC1,inactive,

SMILES,max dye-equivalent concentration,outcome
O=C(NC1CCCCC1)c1ccc2c(=O)n(CC3CCCO3)c(=O)[nH]c2c1 (stereo unspecified),1.6e-08 M (active),
CC[C@]1(O)CC2CN(CCc3c([nH]c4ccccc34)[C@@](C(=O)OC)(c3cc4c(cc3OC)N(C=O)[C@H]3[C@@](O)(C(=O)OC)[C@H](OC(C)=O)[C@]5(CC)C=CCN6CC[C@]43[C@@H]65)C2)C1 (stereo partly specified),inactive,
CC1(c2ccccc2Cl)NC(=O)N(CC(=O)NC(=O)NCc2ccco2)C1=O (stereo unspecified),inactive,
CCOc1cccc(-c2nn3c(-c4ccccn4)nnc3s2)c1,inactive,
CC(NC(=O)CSc1nc2c(cc1C#N)CN(C)CC2)c1ccccc1 (stereo unspecified),2.2e-08 M (active),
COC(=O)CN(c1cccc(C(C)=O)c1)S(C)(=O)=O,inactive,
O=C(O)CCC(=O)N(Cc1cccs1)Cc1cccs1,inactive,
NC(=O)CSC1=Nc2ccccc2C2=NC(CCC(=O)NCc3ccc(F)cc3)C(=O)N12 (stereo unspecified),4.6e-07 M (active),
CC(=O)Nc1ccc(-c2cn3cccnc3n2)cc1,6.1e-06 M (active),
CC(C)(CSc1nncn1/N=C/c1ccco1)NS(=O)(=O)c1ccc(Cl)cc1,inactive,
CC1CCCN(c2ccc(C(=O)NCCc3ccccc3)cn2)C1 (stereo unspecified),inactive,
CCCSc1nc2c(c(=O)[nH]c(=O)n2C)n1CCc1ccccc1,inactive,
COc1ccc(OC)c(-n2cc3c(=O)n(C)c(=O)n(C)c3c2)c1,inactive,
O=C(Nc1cccc(F)c1)N1CC2(CCN(C(=O)c3csnn3)CC2)C1,inactive,
O=C(c1cc(C(F)(F)F)cc(C(F)(F)F)c1)N1CCC2(CC1)CN(c1ccncc1)C2,inactive,
Cc1ccc(-c2noc(CCC(N)=O)n2)cc1,inactive,
O=C(c1csnn1)N1CCC2(CC1)CN(c1ncccn1)C2,inactive,
CCOC(=O)c1cc(NC(=O)SCC(=O)O)c(C)nc1C,inactive,
CC(=O)c1ccc(-n2nnnc2SCC(=O)N2CCN(C(=O)c3ccco3)CC2)cc1,inactive,
COc1ccc(S(=O)(=O)N2CCCC(C(=O)N3CCN(C)CC3)C2)cc1C (stereo unspecified),inactive,
CN(C)c1nc2n(c(=O)n1)CCO2,inactive,
C[C@@H]1CC[C@H]2[C@H](C)[C@H]3[C@H](C[C@H]4[C@@H]5CC=C6C[C@@H](O)CC[C@@]6(C)[C@@H]5C[C@@H](O)[C@]34C)N2C1,inactive,
